NS1 inh – influenza NS1 inhibition. Potency, µM (highest dose often 46.1 µM), without a hit: at the top dose activity, positive = more growth. 0.4% of 270,000 active; also: potency is read from the fitted curve at half-maximal effect; actives are rising curves; nearly all actives have a fitted effect of over 50% in size
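Compounds were scored for reversing the slow growth caused by influenza A NS1 in S. cerevisiae, measured by optical density at 600 nm. Assay medium contained 2% galactose at pH 6.0; NS1-free yeast of the same strain were the positive control.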
Cycloheximide cs – counter-screen for Shiga toxin inhibitors: cycloheximide protein synthesis inhibition; cell reporter, cycloheximide protein synthesis inhibition counterscreen; max response, %; 12% of 300,000 active; AID 2314; in the data active = max response mostly above about 13%, no sharp cut-off; inactive = mostly below about 14%; also: read at 38.3 µM for the half of the compounds with a filed dose; 0% is about no effect
LmPK inhibitor – LmPK (Leishmania mexicana) enzyme inhibition | Q27686 | purified LmPK, Kinase-Glo ATP luminescence, 1 h | Potency, µM (top dose mostly 57.5 µM), for the others: top-dose activity change, negative = inhibition, actives largely listed as inhibitors | 0.37% of 290,000 active; active = well fitted curve in the direction sought with a large enough effect; an effect the other way counts as inactive or inconclusive; also: potency is read from the fitted curve at half-maximal effect; % is scaled to controls: 0 for no effect and ±100 for the full control effect
Target sequence (Q27686 whole entry, looked up): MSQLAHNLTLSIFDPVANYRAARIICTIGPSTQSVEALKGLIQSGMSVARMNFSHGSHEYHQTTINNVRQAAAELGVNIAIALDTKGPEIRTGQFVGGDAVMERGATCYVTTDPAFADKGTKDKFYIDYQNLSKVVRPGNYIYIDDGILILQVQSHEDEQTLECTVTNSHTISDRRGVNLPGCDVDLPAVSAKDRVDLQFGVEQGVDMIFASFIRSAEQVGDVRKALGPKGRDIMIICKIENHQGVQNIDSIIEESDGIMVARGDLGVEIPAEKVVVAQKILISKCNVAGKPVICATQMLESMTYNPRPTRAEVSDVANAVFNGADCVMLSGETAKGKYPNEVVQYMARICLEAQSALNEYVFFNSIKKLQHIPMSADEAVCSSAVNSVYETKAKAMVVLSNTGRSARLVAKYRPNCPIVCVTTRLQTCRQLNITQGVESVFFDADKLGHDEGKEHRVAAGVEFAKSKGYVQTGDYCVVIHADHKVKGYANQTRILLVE
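ATP generated from ADP (0.1 mM) and PEP (0.5 mM) by 0.1 nM LmPK over 1 h at room temperature (pH 7.2 imidazole buffer) was detected by coupled luciferase luminescence. Values were normalized to uninhibited and no-enzyme wells.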
Tb PYK inh – inhibitors of Trypanosoma brucei pyruvate kinase; Q57TT1; TbPYK enzyme, Kinase-Glo Plus ATP luminescence, 45 min; Potency, µM (top dose mostly 76.8 µM), for inactives: at the top dose activity, negative = inhibition, most hits filed as inhibitors; 0.12% of 410,000 active; active = well fitted curve in the direction sought with a large enough effect; an effect the other way counts as inactive or inconclusive; also: potency is read from the fitted curve at half-maximal effect; % is scaled to controls: 0 for no effect and ±100 for the full control effect; nearly all actives have a fitted effect of over 50% in size
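Glycolytic pyruvate kinase of T. brucei was incubated with substrate, test compound and 130 uM ADP for 45 minutes at room temperature. Luminescent Kinase-Glo Plus signal was measured after 10 minutes.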
Shiga toxin inh – blocks Shiga toxin action in Vero cells | Vero cells, Shiga toxin protein synthesis inhibition reporter | inhibition, % at 38.7 µM | 9.2% of 290,000 active | AID 2315; in the data active = inhibition mostly above about 28%, no sharp cut-off; inactive = mostly below about 43%; also: 0% is about no effect
SARS PLpro yeast – SARS-CoV PLP inhibition in yeast; S. cerevisiae expressing SARS-CoV PLpro, growth rescue; Potency, µM (top dose mostly 32.9 µM), without a hit: top-dose activity, positive = growth rescue, most hits filed as activators; 0.19% of 330,000 active; AID 485353; also: potency is read from the fitted curve at half-maximal effect; 0% is about no effect; nearly all actives have a fitted effect of over 55% in size
* hit, by the source's call; ? = inconclusive; . = no result given; + = active, no number; [ ] = dose if it differs, or a comment. The full list was thinned out, with hits kept by preference. Unless noted, calls follow the shape of the full dose curve.

SMILES | NS1 inh | Cycloheximide cs | LmPK inhibitor | Tb PYK inh | Shiga toxin inh | SARS PLpro yeast
COc1cc(CC(C#N)(CO)c2nc3ccccc3[nH]2)ccc1OC(F)F (stereo not drawn) | -10% | -2 | 0% | 1% | -3 | 0%
COc1ccccc1N(CC(=O)NCCSCc1ccccc1Cl)S(C)(=O)=O | -2% | -3 | 3% | 1% | -3 | 4%
CN(C(=O)c1ccco1)c1nnc(C23CC4CC(CC(C4)C2)C3)s1 | -37% | 57* | 2% | -2% | 83* | -17%
C/C(=N\NC(=O)c1ccc(CN2CCOCC2)cc1)c1ccc(NC(=O)c2ccccc2)cc1 | . | 41* | -16% | -4% | 63* | -6%
Cc1ccc(NC(=O)CCNC(=O)c2ccco2)cc1F | . | 13* | 3% | -2% | 26 | 2%
Cc1ccc(C(c2nnnn2Cc2cccs2)N2CCN(C(=O)c3ccco3)CC2)cc1 (stereo not drawn) | -9% | 1 | 2% | -6% | 0 | -4%
CC(C)(CO)Nc1nc(Cl)nc(NC2CCCCC2)n1 | -3% | 20* | 0% | 1% | 27 | 1%
Cc1ccc(N2C(=O)CSC23C(=O)N(CC(=O)Nc2ccccc2F)c2ccccc23)cc1C (stereo not drawn) | . | . | . | 1% | . | .
CCOC(=O)CSc1nc(-c2ccc3c(c2)OCO3)ccc1C#N | 13% | 52* | 1% | -10% | 78* | 3%
COc1ccc(CC(=O)O/N=C(\N)c2ccc(C)cc2)cc1 | -5% | 47* | 4% | -6% | 118* | -5%
CSc1ccccc1NC(=O)N1CCCC(C(=O)c2ccc3c(c2)OCO3)C1 (stereo not drawn) | -5% | -2 | 5% | 0% | -4 | -1%
O=C(CCC(=O)c1cccs1)OCc1ccc([N+](=O)[O-])cc1 | . | . | . | 1% | . | -1%
COc1cc2c(cc1NCc1ccccn1)oc1ccccc12 | ? | 11 | 1% | -4% | 33* | -17%
COc1cccc(/C=N/NC(=O)C(=O)N2CCCC2)c1O | -165% | 61* | -13% | -1% | + | ?
COc1ccc(CNc2ccc3c(c2)CCC3)cc1Br | 6% | 41* | 3% | 2% | 70* | -1%
Cc1c2cnn(CC(=O)Nc3cccc(C(F)(F)F)c3)c(=O)c2c(C)n1Cc1ccccc1Cl | . | . | . | 1% | . | .
COc1cc(NS(=O)(=O)c2ccc([N+](=O)[O-])cc2)c2ncccc2c1 | . | 5 | . | . | -11 | .
O=C(NCCNc1ccccc1[N+](=O)[O-])c1cc(F)c(F)cc1Cl | 1% | 50* | -9% | -7% | 154* | 0%
COc1ccc([C@H]2CC(=O)c3c(O)cc(O)cc3O2)cc1O | 2% | 23* | 3% | -9% | 57 | 0%
Cn1c(NC(=O)/C=C\c2ccccc2)cc(=O)n(C)c1=O | . | 36* | -11%[11.5 µM] | -1% | 80* | 1%
Nc1ccc(C(=O)Nc2cccc(N)c2)cc1 | 10% | 20* | -24% | 0% | 77* | -3%
O=C(NCCCN1CCOCC1)c1sc2ccccc2c1Cl | -2% | 39* | 4% | 4% | 47* | 0%
CCOC(=O)C1CCN(c2ncnc3c(C)csc23)CC1 | -10% | 48* | -11% | -1% | 67* | -4%
Cc1ccc(NC(=O)c2cccc3ccccc23)cc1 | 3% | 33* | 1% | 5% | 173* | -2%
Cc1c(C(=O)Nc2nc3ccccc3[nH]2)cccc1[N+](=O)[O-] | 4% | 15* | -1% | -14% | 28 | -10%
SMILES | NS1 inh | Cycloheximide cs | LmPK inhibitor | Tb PYK inh | Shiga toxin inh | SARS PLpro yeast
O=C1C=C(CO)OCC1=O | . | . | . | 2% | . | .
CC(=O)c1cc2c(cc1NC(=O)CN1Cc3ccccc3C1=O)OCO2 | -5% | 7 | 2% | -7% | 31 | 3%
O=C(NNc1ccccc1[N+](=O)[O-])Nc1ccc(Cl)c(Cl)c1 | -47% | 17 | -1% | 2% | 16* | -19%
CCOc1ccc2nc(N3CCC(C(=O)N4CCN(C5CCCCC5)CC4)CC3)sc2c1 | 11% | 48* | 4% | -13% | 64* | -6%
Clc1ccc(-c2nc(CSc3ccccn3)cs2)cc1 | . | . | . | 4% | . | .
O=C(Nc1cccc2ccccc12)OCc1cncs1 | -4% | 24* | -5% | 0% | 32* | -3%
Cc1oc2ccc(O)c(CN3CCN(C)CC3)c2c1C(=O)Nc1cccc(Cl)c1C | . | . | . | -8% | . | .
CC(=O)c1ccc(N2C(=O)N(Cc3cc(C)ccc3C)c3ccccc3S2(=O)=O)cc1 | . | . | . | 3% | . | .
